# Among all 320,000 compounds or so, about 2,100 (0.66%) were called active. Not shown: some 53% with an inconclusive outcome. Calls follow the shape of the dose curve; as a rule, active = well fitted inhibition curve with a large enough effect in the signal ratio, with a control signal flat (not every such curve was filed as active); inconclusive = small, poorly fitted or top-dose-only effect, or effect the other way, or a change in a side signal; inactive = flat fitted curve, though single readings scatter; the % refers to the signal ratio. What follows is part of a selection rich in actives, with near analogues and random picks from the rest.
# Assay: qHTS Assay for Lipid Storage Modulators in Drosophila S3 Cells;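 as to cell number change: cells counted by Cell Tracker Red CMTPX staining in the red channel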; as to lipid storage change, negative = inhibition: % is scaled to controls: 0 for no effect and ±100 for the full control effect
# Conditions: BODIPY lipid droplet fluorescence, 18-24 h, cells fed with added oleic acid; cell number change: measured here: cell count max response; series mostly up to 46.1 µM; lipid storage change, negative = inhibition: at the top concentration
# In short: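 Drosophila S3 cells loaded with oleic acid (400 uM, as added) and compounds at several concentrations; lipid droplets imaged by 488-nm laser-scanning cytometry, 500–530 nm intensity and object ratio to cell channel. Percent activity normalized to 20 uM Triacsin C.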
# Potency is read from the fitted curve at half-maximal effect.
Compound,"lipid storage change, negative = inhibition",cell number change [%],outcome,Potency
CCc1cc(=O)oc2c(C)c(OC(C)C(=O)N3CC[C@@]4(O)CCCC[C@H]4C3)ccc12 (stereo partly drawn),3.29% (inactive),14.6,,
O=C(NCCCN1CCOCC1)C(=O)NCCc1ccccc1,,-0.52,inactive,
Cc1cn(C2CCC(CO)O2)c(=O)[nH]c1=O (stereo not drawn),,27,inactive,
C/C(=N\NC(=O)c1ccccc1OCc1ccc(F)cc1)c1ccccn1,-3.9% (inactive),-7.7,,
COc1cc(NC(=S)NCc2cccnc2)cc(OC)c1,,-12.6,,5.8 µM (active)
CNC(=O)c1[nH]nc2c1CCc1ccccc1-2,-1.15% (inactive),13.3,,
CN(C)C(=O)c1nc2ccc(Cl)cn2c1CNCc1ccccc1OC(F)(F)F,4.92% (inactive),-4.39,,
COc1ccc(NS(=O)(=O)c2cc(NC(=O)COc3ccccc3F)ccc2OC)cc1,,-1.34,,1.64 µM (active)
CCOC(=S)SCC(=O)Nc1nc(-c2ccccc2)cs1,,-22.6,,23.1 µM (active)
Cc1cccn2c(=O)c(/C=C(\C#N)S(=O)(=O)c3ccccc3)c(Oc3ccc(Cl)cc3)nc12,2.66% (inactive),-10.2,,
O=C(Nc1ccc(NC(=O)c2ccc(Cl)cc2Cl)cc1)c1ccc2c(c1)OCO2,,-0.901,,16.4 µM (active)
CCO[C@H]1OC(C(=O)N2CCN(C)CC2)=C[C@@H](c2ccc(Br)cc2)[C@@H]1CCCO,0.537% (inactive),4.76,,
CC(=O)Nc1cccc(Oc2ncnc3scc(-c4ccccc4)c23)c1,9.37% (inactive),1.71,,
Cc1cc(NC(=O)COC(=O)CCC(=O)c2ccc(F)cc2)no1,-10.1% (inactive),5.31,,
O=c1c2cnn(-c3ccccc3)c2ncn1Cc1ccccn1,9.36% (inactive),26.2,,
C=CCOc1ccc(/C=N/N2C(=O)C(CC(=O)Nc3ccc(F)cc3F)SC2=NC)cc1 (stereo not drawn),,23,,18.4 µM (active)
CSc1ccccc1NC(=O)CN(c1cc(C)cc(C)c1)S(C)(=O)=O,,,inactive,
COc1ccc(C(=O)Nc2ccc(S(=O)(=O)N3CCCC3)cc2)c(OC)c1,,7.48,inactive,
CCOc1ccccc1NS(=O)(=O)c1ccc2c(c1)n(C)c(=O)c(=O)n2C,0.5% (inactive),-6.25,,
CC1=C(C(=O)OCc2ccccc2)C(c2cccc([N+](=O)[O-])c2)NC(=O)N1 (stereo not drawn),5.58% (inactive),10.6,,
Cc1ccsc1C(=O)OCC(=O)NC1CCCC1,,-11,,0.517 µM (active)
c1ccc(N2CCN(CCc3nnc4n3CCCCC4)CC2)cc1,-2.85% (inactive),1.29,,
COc1ccccc1CNC(=O)c1cccs1,14.8% (inactive),-14,,
Cc1nnc(SCc2ccc(F)cc2Cl)s1,,-1.12,inactive,
CCOC(=O)C1(Cc2cccc(Cl)c2)CCCN(C(=O)c2cn[nH]c2)C1 (stereo not drawn),-0.385% (inactive),-11.4,,
NC(=O)N/N=C/c1cn(-c2ccccc2)nc1-c1ccccc1,13.8% (inactive),15.1,,
Cc1nc2ccccc2n1CCOc1ccc(F)cc1,9.98% (inactive),-21.4,,
